Compound activity as filed in PubChem BioAssay.
The list is not random: actives were taken first. Their share in the collection is about 1.5%.
WRN helicase inh = WRN helicase (human) inhibition | Potency, µM (doses to about 114 µM), inactives show at the top dose activity change, negative = inhibition, hits mostly inhibitors | WRN helicase unwinding, fluorescent forked duplex, kinetic | 360,000 tested, 0.46% active; further: potency means the concentration at half of the fitted maximal effect; nearly all actives have a fitted effect of over 55% in size
Target sequence (Q14191 whole entry, looked up): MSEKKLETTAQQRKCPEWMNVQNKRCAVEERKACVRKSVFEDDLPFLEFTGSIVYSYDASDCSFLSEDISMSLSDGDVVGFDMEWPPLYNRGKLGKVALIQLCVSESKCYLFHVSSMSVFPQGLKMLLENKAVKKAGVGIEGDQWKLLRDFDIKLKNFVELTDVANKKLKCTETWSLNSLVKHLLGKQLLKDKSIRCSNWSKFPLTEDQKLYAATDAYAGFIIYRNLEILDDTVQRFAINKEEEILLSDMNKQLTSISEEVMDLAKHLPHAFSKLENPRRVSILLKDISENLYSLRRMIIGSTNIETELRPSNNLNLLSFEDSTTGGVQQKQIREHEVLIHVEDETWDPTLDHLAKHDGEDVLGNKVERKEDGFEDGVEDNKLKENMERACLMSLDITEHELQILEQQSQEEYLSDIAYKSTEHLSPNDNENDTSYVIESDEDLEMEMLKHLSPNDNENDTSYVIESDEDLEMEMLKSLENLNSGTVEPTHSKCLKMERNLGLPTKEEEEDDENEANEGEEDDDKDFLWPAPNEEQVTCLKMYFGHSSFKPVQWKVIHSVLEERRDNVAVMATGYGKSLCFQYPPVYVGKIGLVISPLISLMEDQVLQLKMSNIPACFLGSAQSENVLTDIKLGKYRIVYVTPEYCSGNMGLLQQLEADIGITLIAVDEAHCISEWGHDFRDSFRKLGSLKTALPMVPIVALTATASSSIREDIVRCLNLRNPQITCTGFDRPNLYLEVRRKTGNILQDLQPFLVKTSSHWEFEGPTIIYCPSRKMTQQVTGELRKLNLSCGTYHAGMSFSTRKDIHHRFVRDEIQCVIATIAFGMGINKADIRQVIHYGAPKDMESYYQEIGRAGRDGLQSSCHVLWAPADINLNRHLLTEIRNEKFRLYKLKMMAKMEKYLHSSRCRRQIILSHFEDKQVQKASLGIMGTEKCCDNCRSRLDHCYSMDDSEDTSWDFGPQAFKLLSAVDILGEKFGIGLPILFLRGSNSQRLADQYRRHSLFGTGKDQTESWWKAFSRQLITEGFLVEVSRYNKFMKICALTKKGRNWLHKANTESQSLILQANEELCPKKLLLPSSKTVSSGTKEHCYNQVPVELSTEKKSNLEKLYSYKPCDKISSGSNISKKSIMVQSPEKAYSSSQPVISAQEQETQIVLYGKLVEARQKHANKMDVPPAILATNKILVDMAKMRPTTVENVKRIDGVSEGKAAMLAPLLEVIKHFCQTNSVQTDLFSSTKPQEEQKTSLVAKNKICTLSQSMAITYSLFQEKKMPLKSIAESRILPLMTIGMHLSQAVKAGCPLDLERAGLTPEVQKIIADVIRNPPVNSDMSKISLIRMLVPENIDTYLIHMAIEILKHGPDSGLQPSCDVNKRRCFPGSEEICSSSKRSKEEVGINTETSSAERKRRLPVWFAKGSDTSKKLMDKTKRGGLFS
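Primary qHTS, 1536-well format. 20 nM WRN + compound, 15 min RT; start with 100 nM forked fluorophore/quencher duplex, 2 mM ATP (final); kinetic read ex 525/em 598 nm.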
PGK inhibitor = inhibitors of T. brucei phosphoglycerate kinase; P07378; PGK/GAPDH coupled, Kinase-Glo luminescence, 60 min; Potency, µM (series often up to 57.5 µM), without a hit: top-dose activity change, negative = inhibition, hits mostly inhibitors; 380,000 tested, 0.043% active; further: potency means the concentration at half of the fitted maximal effect; nearly all actives have a fitted effect of over 60% in size
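Luminescent ATP detection (Kinase-Glo Plus) follows a 60-minute room-temperature incubation, with wells lacking PGK as controls. Buffer: 100 mM TEA (pH 7.6), 5 mM MgCl2, 0.01% Tween-20. Coupling enzyme GAPDH (100 nM final) supplies unstable 1,3-BPG in-well.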
FEN1 inh = blocks human flap endonuclease 1 | AID 588795 | 390,000 tested, 0.35% active | Recombinant FEN1 flap cleavage, fluorescence, 15 min | Potency, µM (top dose mostly 114 µM), without a hit: at the highest dose activity change, negative = inhibition, actives largely listed as inhibitors | P39748; further: potency means the concentration at half of the fitted maximal effect; nearly all actives have a fitted effect of over 65% in size
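With each library titrated from low to high concentration, compounds met 10 nM FEN1 for 15 min at room temperature before 50 nM substrate was added; readings at 0 and 15 min fed four-parameter Hill curve fits.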
Tb PFK block = inhibitors of T. brucei phosphofructokinase. O15648. T. brucei PFK, ADP-Glo luminescence. Potency, µM (highest dose often 57.5 µM), for the others: at the highest dose activity, negative = inhibition, usual class: inhibitors. 330,000 tested, 0.17% active;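 further: potency means the concentration at half of the fitted maximal effect; 0% = uninhibited 1x PFK enzyme wells and -100% = no-enzyme wells; nearly all actives have a fitted effect of over 60% in size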
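ADP-Glo luminescence quantified ADP after 45 min at room temperature, with 1.25 nM T. brucei PFK, 0.1 mM ATP and 0.5 mM fructose-6-phosphate in pH 8.0 TEA buffer. qHTS titrations up to 57 µM; curves classified by quality.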
TDP1 block = inhibitors of human tyrosyl-DNA phosphodiesterase TDP1; Q9NUW8; recombinant TDP1, AlphaScreen DNA substrate cleavage; Potency, µM (series often up to 130 µM), inactives show at the top dose activity change, negative = inhibition, hits mostly inhibitors; 350,000 tested, 0.28% active; AID 485290; further: potency means the concentration at half of the fitted maximal effect; nearly all actives have a fitted effect of over 40% in size
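Tdp1 1 nM final; 15 min RT w/ cpd; substrate 15 nM, 5 min; beads 10 ug/ml, 10 min; AlphaScreen read. Neg ctrl: no enzyme.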
PI5P4K alpha inh = blocks human PI5P4K alpha kinase activity; P48426; PI5P4Kalpha enzyme, ADP-Glo luminescence, 60 min; active compounds read low; max response, %; 330,000 tested, 1.2% active; AID 652105; active means max response of -50% or lower; inconclusive means between -30% and -50%; inactive means -30% or higher; further: value at the top dose of about 77 µM
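PI5P4Kalpha ADP-Glo assay; 5 microM ATP final; 60 min RT reaction; HEPES pH 7.4/EGTA/CHAPS, 5% DMSO; controls lacking substrate or enzyme; luminescent end-point.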
* = called active by the depositor; i = inactive; ? = inconclusive; · = no result shown; [ ] = remark or other dose. Unless noted, the call rests on the fitted dose curve; in most records, active means well fitted curve in the direction sought with a large enough effect; inconclusive means small, poorly fitted or top-dose-only effect, or another doubt; inactive means no such curve, though single readings can be large; an effect the other way counts as inactive or inconclusive. Unless noted, on the % scale 0 is the no-effect control and ±100 the full control effect.

SMILES	WRN helicase inh	PGK inhibitor	FEN1 inh	Tb PFK block	TDP1 block	PI5P4K alpha inh
CCOc1ccc2nc3cc(N=Nc4ccc(N)nc4N)ccc3c(N)c2c1	?	-22%	7.1µM*	·	·	?
CCc1ccccc1NC(=O)CNC(=O)c1ccc(OCc2cn3ccccc3n2)cc1	-21%	-8%	-6%	-19%	28µM*	-8
Cc1cnc2c3c(cc(Cl)c2c1)-c1ccccc1S(=O)(=O)N3	·	·	?	·	0%	·
CCNc1ccccc(C(=O)/C=C/c2ccc3c(c2)OCO3)c1=O	56µM*	0%	?	2%	-3%	-56*
Cc1ccc(C2N=C(Nc3nc4ccccc4o3)NC3=C2C(=O)CC(C)(C)C3)cc1 (centres undefined)	·	·	-2%	·	0%	·
COC(=O)c1ccccc1NC(=O)COc1ccccc1[N+](=O)[O-]	-7%	7%	-13%	7%	5%	-3
CCC(=O)N1CCc2cc(Br)cc(S(=O)(=O)CCC(=O)Nc3cccc(C)c3C)c21	·	-7%	6%	·	3%	·
CCCCCCCCCCCCCCCCCCN(CCCCCCCCCCCCCCCCCC)c1ccc(C=O)cc1	·	·	-1%	·	·	·
Cc1ccc(-c2nc3c(c(=O)[nH]c(=O)n3Cc3ccccc3)n2Cc2ccccc2)o1	-10%	i	-16%	-26%	5%	?
CCN(C(=O)CSc1nc2cc(C(=O)OC)ccc2c(=O)n1Cc1ccco1)c1cccc(C)c1	-3%	-8%	-8%	2%	-7%	1
CNC(=O)c1ccc2nc(-c3ccco3)c(-c3ccco3)nc2c1	·	·	6.3µM*	·	11µM*	·
N#Cc1cccc(CS(=O)(=O)c2nnnn2C2CCCCC2)c1	·	·	·	·	7%	·
CCN1CCN(Cc2c(O)ccc3c2O/C(=C\c2ccccc2)C3=O)CC1	-11%	0%	-4%	2%	5%	-7
O[C@@H]([C@H](O)[C@H](O)CBr)[C@H](O)CBr	-2%	-9%	13%	·	-2%	-62*
O=S(=O)(c1ccc2c(c1)OCCO2)N1CCN(S(=O)(=O)c2cc(F)c(F)cc2F)CC1	·	·	·	·	0%	·
Cn1c(=O)c2c([nH]c(=S)n2CCCc2ccccc2)n(C)c1=O	7%	-3%	?	-6%	·	-94*
COc1ccc(NC(=O)CC(C)=O)c(OC)c1	-1%	-6%	16%	-2%	·	-64*
CS(=O)(=O)c1sc(C#N)c2c1C(=O)CC(c1ccccc1)C2 (centres undefined)	40µM*	3%	0%	-8%	6%	-3
C=CCOc1ccc(/C=C\c2nc(O)c([N+](=O)[O-])c(=O)[nH]2)cc1OCC	-18%[11.6 µM]	·	7%	7%	·	-55*
Cc1ccc(N2NC(=O)/C(=C\c3cc4c(cc3[N+](=O)[O-])OCO4)C2=O)cc1C	?	-3%	-16%	9%	3%	-57*
CCCCN(C(=O)c1cc(-c2ccco2)nc2ccccc12)c1c(N)n(CCCC)c(=O)[nH]c1=O	?	-9%	-16%	-24%	·	-57*
CC(=O)Nc1cc(OC(C)=O)c2nonc2c1OC(C)=O	-11%	-24%	-2%	1%	-3%	·
O=C1NC(=S)S/C1=C\C=C\c1ccc([N+](=O)[O-])o1	40µM*	28µM*	32µM*	-13%	·	-96*
CCOc1ccc(C2C(C#N)=C(N)SC(N)=C2C#N)cc1OCC	-11%	4%	7%	-1%	4%	-51*
CCCCN(CCC(=O)O)c1ccc(/C=C/c2ccnc3ccccc23)cc1	·	·	-17%	·	·	·
SMILES	WRN helicase inh	PGK inhibitor	FEN1 inh	Tb PFK block	TDP1 block	PI5P4K alpha inh
COC(=O)c1ccc(=O)c2nc3/c(=C/O)c(O)cc(=O)c3[nH]c12	?	-8%	40µM*	-18%	?	-74*
COc1ccc(/C=C2\SC(=S)N(CCCC(=O)Nc3ccc(C(=O)O)cc3)C2=O)cc1OC	?	-14%	?	-22%	50µM*	4
Cc1cc(=O)cc(C)n1-c1ccc(Br)cc1	16µM*	-3%	-5%	-1%	8%	13
O=[N+]([O-])c1cc(/C=N/n2c(-c3cccnc3)n[nH]c2=S)ccc1Cl	?	-13%	56µM*	-8%	3%	?
Cc1ccc(N=Cc2cccc(O)c2O)c(C)c1	·	·	4.5µM*	-25%	12%	·
CS(=O)(=O)N1CCN(/[N+]([O-])=N/Oc2ccc([N+](=O)[O-])cc2[N+](=O)[O-])CC1	·	·	4%	·	·	·
COc1ccc(C2c3ccc(OCc4ccccc4)cc3Oc3ncn(CCN4CCOCC4)c(=N)c32)cc1OC (centres undefined)	·	·	·	·	5%	·
Cc1nc(N2CCCCC2)sc1C(=O)c1ccc(SCCO)c([N+](=O)[O-])c1	-32%	15%	-19%	3%	8%	-68*
Cc1c(C(=O)NCc2ccc3c(c2)OCCO3)sc(=O)n1Cc1ccc(C(=O)N(C)C)cc1	2%[57.1 µM]	·	·	·	·	-1
CC(C)(C)n1ncc2c(=O)n(Cc3ccc(F)c(F)c3F)cnc21	·	·	-1%	·	·	·
COc1cc([N+](=O)[O-])ccc1NC(=S)Nc1cccc(C(=O)O)c1	-34%[57.1 µM]	-3%	3%	-6%	-8%	-12
CCC1=NN2C(=N)/C(=C/c3cc(C)n(Cc4ccccc4)c3C)C(=O)N=C2S1	-26%	-1%	-16%	0%	6%	4
O=C(/C=C/c1ccc(C(F)(F)F)cc1)OC(C(=O)NC1CC1)c1ccccc1 (centres undefined)	·	·	16%	·	·	·
O=C(/C=C/c1ccc([N+](=O)[O-])cc1)NC1CC2CCC1C2 (centres undefined)	-12%	-8%	0%	5%	5%	-52*
Cc1ccc(NC(=O)CSc2nc(NS(=O)(=O)c3ccccc3)cc(=O)[nH]2)cc1	50µM*	?	79µM*	?	28µM*	?
COc1cc(/C=N/n2c(-c3ccccc3)n[nH]c2=S)cc(OC)c1O	-10%	4%	2%	4%	7%	-22
Cc1cc(NC(=O)CN2CCCCCCC2)no1	-7%	-6%	0%	0%	-4%	·
CC(=O)c1cccc(NC(=O)CSc2ccc(-c3ccco3)nn2)c1	?	-12%	-6%	-28%	2%	?
COc1ccc(C(=O)Cc2cc3ccccc3oc2=O)cc1	-11%	-2%	-4%	-4%	·	0
CCN1CCc2c(OCC(=O)Nc3ccc4c(c3)OCCO4)cccc2C1=O	·	·	·	19%	4%	·
FC(F)(F)c1ccccc1Cl	·	·	·	·	5%	·
COc1cccc(NC(=O)C2CCN(S(=O)(=O)c3c(C)noc3/C=C/c3cccs3)CC2)c1	·	i	-16%	·	0%	·
COc1cc(/C=C2/SC(=Nc3ccc(O)cc3)NC2=O)ccc1O	50µM*	-12%	-33%	-1%	6%	-90*
COCCn1c(NC(=S)NC(=O)C2CC2)cc(=O)[nH]c1=O	?	-3%	-5%	-6%	3%	-60*
Clc1ccc(N=c2ssnc2Cl)cc1	79µM*	-6%	0%	?	14%[56.1 µM]	·
